According to PubChem BioAssay (EPA / NIEHS):
Where “and” joins values, the source holds several entries; their conditions need not be identical. Identical values can stand only once. Some structures have more than one record in an assay (separate samples or runs), and their calls can disagree. Calls of active or inactive are those of the source. The calls were made as follows: active = hit-call score of the fitted dose curve at least 0.9, where 1 is the maximum; inactive = score below 0.9.

How the values were obtained:
[1] = biological target: Paired box protein Pax-6 (Homo sapiens) (UniProt P26367); test: ATG_Pax6_CIS: Attagene CIS-FACTORIAL HepG2 Assay for human Paired Box 6 (PAX6) (AID 2282956); settings: HepG2 CIS-FACTORIAL PAX6 reporter transcription, RNA readout; actives raise or lower the signal
How it was run: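 After twenty-four hours of chemical exposure, transfected HepG2 cells are harvested for RNA. Cis-promoter reporter transcripts are amplified, fluorescently labelled and sized by capillary electrophoresis, with gain and loss of signal scored against DMSO.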

[2] = ATG_PXRE_CIS: Attagene CIS-FACTORIAL HepG2 Assay for human Pregnane X Receptor Element (PXRE) (AID 2282957); settings: HepG2 Attagene CIS-FACTORIAL PXRE reporter, mRNA; actives raise or lower the signal
How it was run: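 Cis-element reporter mRNA in human hepatoma HepG2 cells is measured 24 h post-dosing by RT-PCR, primer-extension labeling and capillary electrophoresis; gain or loss of signal is fitted relative to DMSO.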

[3] = ATG_PPRE_CIS: Attagene CIS-FACTORIAL HepG2 Assay for human Peroxisome Proliferator-activated Response Element (PPRE) (AID 2282958); settings: HepG2 PPRE cis-element reporter, Attagene transcription factor profiling; actives raise or lower the signal
How it was run: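 HepG2, transient MRTU transfection (cis promoter elements, endogenous TFs). 24 h dosing. RNA → oligo(dT) RT → PCR → 6-FAM primer extension → HpaI digest → CE. Bidirectional fit vs DMSO.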

[4] = ATG_RORE_CIS: Attagene CIS-FACTORIAL HepG2 Assay for human RAR-related Orphan Receptor Element (RORE) (AID 2282959); settings: HepG2 Attagene cis-factorial RORE reporter, mRNA; actives raise or lower the signal
How it was run: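 Transient MRTU transfection of human HepG2 liver cells (FuGene 6); 24 h compound exposure; TriZol RNA, oligo(dT) RT, PCR, FAM labeling, HpaI cut, CE fragment analysis. DMSO = negative control/baseline.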

[5] = ATG_Sox_CIS: Attagene CIS-FACTORIAL HepG2 Assay for human SRY-box transcription factor (SOX) (AID 2282960); settings: HepG2 Attagene cis-factorial SOX reporter, mRNA; actives raise or lower the signal
How it was run: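 Endogenous factor activity in human liver HepG2 cells carrying transfected cis-regulated reporter units. RNA taken 24 h post-dose, reverse-transcribed, PCR-amplified and sized by capillary electrophoresis. Gain or loss of signal fitted relative to DMSO.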

[6] = biological target: Transcription factor Sp1 (Homo sapiens) (UniProt P08047); test: ATG_Sp1_CIS: Attagene CIS-FACTORIAL HepG2 Assay for human Specificity Protein 1 (Sp1) (AID 2282961); settings: HepG2 Sp1 cis-reporter transcription, actives raise or lower the signal
How it was run: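 Transient MRTU-transfected HepG2, 24 h compound exposure. Total RNA → oligo(dT) RT → PCR of reporter → 6-FAM primer extension → HpaI digest → CE. Endpoint fitted both directions vs DMSO.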

[7] = ATG_SREBP_CIS: Attagene CIS-FACTORIAL HepG2 Assay for human Sterol Regulatory Element Binding (SREBP) (AID 2282962); settings: HepG2 Attagene cis-factorial SREBP reporter, mRNA; actives raise or lower the signal
How it was run: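 Twenty-four hours after chemical dosing of transfected HepG2 cultures, reporter RNA was converted to cDNA, amplified, end-labelled with 6-FAM and resolved by capillary electrophoresis. Responses were fitted relative to DMSO.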

[8] = biological target: Signal transducer and activator of transcription 3 (Homo sapiens) (UniProt P40763); test: ATG_STAT3_CIS: Attagene CIS-FACTORIAL HepG2 Assay for human Signal Transducer and Activator of Transcription 3 (STAT3) (AID 2282963); settings: HepG2, Attagene cis-factorial STAT3 reporter transcription; actives raise or lower the signal
How it was run: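 Transcript-level reporter assay. HepG2 transient MRTU transfection, 24 h exposure, fluorescence detection after RT-PCR and CE; DMSO baseline.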

[9] = ATG_TA_CIS: Attagene CIS-FACTORIAL HepG2 Assay for human TA Basal Promoter (AID 2282964); settings: HepG2 Attagene CIS-factorial TA basal promoter reporter; actives raise or lower the signal
How it was run: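 Transfected HepG2, 24 h compound exposure; RNA → RT-PCR → FAM primer extension → HpaI cut → CE fluorescence. Gain/loss-of-signal fitted against DMSO negative control. Background-control readout.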

Paired box protein Pax-6 (Homo sapiens), sequence (P26367 whole entry, looked up): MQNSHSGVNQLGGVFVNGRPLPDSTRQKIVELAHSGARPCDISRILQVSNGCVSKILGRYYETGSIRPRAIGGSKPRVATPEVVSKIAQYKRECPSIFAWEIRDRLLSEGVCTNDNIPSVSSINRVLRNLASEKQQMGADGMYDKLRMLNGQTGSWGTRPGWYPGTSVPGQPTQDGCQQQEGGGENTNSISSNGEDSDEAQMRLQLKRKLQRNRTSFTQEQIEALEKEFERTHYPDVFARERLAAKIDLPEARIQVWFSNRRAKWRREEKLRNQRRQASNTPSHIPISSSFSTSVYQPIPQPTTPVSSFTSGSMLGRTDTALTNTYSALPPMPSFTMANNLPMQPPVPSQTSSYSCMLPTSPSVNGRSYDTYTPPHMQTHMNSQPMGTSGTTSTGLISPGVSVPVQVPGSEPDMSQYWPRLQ
Signal transducer and activator of transcription 3 (Homo sapiens), sequence (P40763 whole entry, looked up): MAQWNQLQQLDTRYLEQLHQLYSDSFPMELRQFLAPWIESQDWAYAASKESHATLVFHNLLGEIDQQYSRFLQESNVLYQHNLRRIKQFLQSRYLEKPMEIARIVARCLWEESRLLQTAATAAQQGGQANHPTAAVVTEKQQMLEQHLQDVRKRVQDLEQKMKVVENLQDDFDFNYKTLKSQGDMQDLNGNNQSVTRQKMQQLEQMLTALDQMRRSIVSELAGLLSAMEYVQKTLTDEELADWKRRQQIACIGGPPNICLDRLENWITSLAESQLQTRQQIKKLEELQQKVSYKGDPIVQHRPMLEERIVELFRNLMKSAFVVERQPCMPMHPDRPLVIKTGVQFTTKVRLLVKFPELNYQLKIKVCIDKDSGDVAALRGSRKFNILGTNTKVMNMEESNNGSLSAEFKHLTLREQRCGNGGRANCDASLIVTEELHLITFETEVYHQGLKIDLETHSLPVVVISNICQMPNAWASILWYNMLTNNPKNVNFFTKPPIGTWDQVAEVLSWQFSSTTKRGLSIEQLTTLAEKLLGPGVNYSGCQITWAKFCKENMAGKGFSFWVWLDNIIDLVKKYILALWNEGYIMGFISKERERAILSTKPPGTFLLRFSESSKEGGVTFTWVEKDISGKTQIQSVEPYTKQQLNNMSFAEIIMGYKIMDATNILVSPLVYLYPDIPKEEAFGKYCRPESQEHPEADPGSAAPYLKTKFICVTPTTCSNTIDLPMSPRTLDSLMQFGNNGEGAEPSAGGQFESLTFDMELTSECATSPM
Transcription factor Sp1 (Homo sapiens), sequence (P08047 whole entry, looked up): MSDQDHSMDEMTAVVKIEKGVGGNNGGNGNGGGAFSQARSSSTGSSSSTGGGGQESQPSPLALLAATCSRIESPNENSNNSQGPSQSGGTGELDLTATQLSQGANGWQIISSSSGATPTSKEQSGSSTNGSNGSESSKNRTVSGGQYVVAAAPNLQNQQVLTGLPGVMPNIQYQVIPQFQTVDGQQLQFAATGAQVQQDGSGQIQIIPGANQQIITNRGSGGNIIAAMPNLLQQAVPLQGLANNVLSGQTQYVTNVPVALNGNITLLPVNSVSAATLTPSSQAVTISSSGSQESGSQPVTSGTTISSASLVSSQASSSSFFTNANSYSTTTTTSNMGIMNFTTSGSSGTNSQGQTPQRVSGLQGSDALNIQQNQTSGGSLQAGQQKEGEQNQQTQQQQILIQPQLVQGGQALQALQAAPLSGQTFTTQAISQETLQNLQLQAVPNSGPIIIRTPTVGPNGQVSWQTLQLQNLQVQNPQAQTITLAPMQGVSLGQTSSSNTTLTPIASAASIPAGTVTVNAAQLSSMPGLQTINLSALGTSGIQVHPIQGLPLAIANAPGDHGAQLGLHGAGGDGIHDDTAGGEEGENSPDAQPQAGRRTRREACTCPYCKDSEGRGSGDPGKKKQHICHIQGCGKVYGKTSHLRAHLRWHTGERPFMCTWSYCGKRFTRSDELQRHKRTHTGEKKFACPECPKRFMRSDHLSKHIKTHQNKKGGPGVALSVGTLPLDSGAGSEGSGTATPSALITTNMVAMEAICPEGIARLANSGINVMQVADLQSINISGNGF

Compound | AC50 [1] | outcome [1] | AC50 [2] | outcome [2] | outcome [3] | AC50 [4] | outcome [4] | AC50 [5] | outcome [5] | outcome [6] | outcome [7] | outcome [8] | AC50 [9] | outcome [9] | AC50 [6] | AC50 [3] | AC50 [7]
Oc1cc(Cl)ccc1Oc1ccc(Cl)cc1Cl | 13.9 µM (active) and 8.6 µM (active) | inactive | 2.98 µM (active) [middle of 7 runs] | inactive | inactive | 12.7 µM (active) and 15.1 µM (active) and 15.8 µM (active) | inactive | 11.1 µM (active) and 10.3 µM (active) | inactive | inactive | inactive | inactive | 17.4 µM (active) | inactive | – | – | –
Cc1[nH]c(=O)n(C(C)(C)C)c(=O)c1Cl | – | inactive | – | inactive | – | – | inactive | – | inactive | – | inactive | inactive | – | inactive | 50 µM (active) | – | –
CC(C)(C)C(O)/C(=C\c1ccc(Cl)cc1Cl)n1cncn1 (configuration not stated) | – | inactive | 5 µM (active) | – | inactive | – | inactive | – | inactive | inactive | inactive | inactive | – | inactive | – | – | –
N#Cc1c(Cl)c(Cl)c(Cl)c(C#N)c1Cl | – | inactive | 0.121 µM (active) | – | inactive | – | inactive | – | inactive | inactive | inactive | inactive | – | inactive | – | – | –
O=C(O)COc1ccc(Cl)cc1Cl | – | inactive | – | inactive | – | – | – | – | inactive | inactive | inactive | inactive | – | inactive | – | – | –
COP(=S)(OC)Oc1ccc([N+](=O)[O-])cc1 | – | inactive | – | inactive | inactive | – | inactive | – | inactive | inactive | inactive | inactive | – | inactive | – | – | –
CCOC1Oc2ccc(OS(C)(=O)=O)cc2C1(C)C (configuration not stated) | – | inactive | 5.08 µM (active) | – | – | – | inactive | – | inactive | inactive | inactive | inactive | – | inactive | – | 30.8 µM (active) | –
C[C@H]1[C@H](c2ccc(Cl)cc2)SC(=O)N1C(=O)NC1CCCCC1 | – | inactive | 1.93 µM (active) | – | – | 17.5 µM (active) | – | – | inactive | inactive | inactive | inactive | – | inactive | – | – | –
CCN(CC)C(=O)SCc1ccc(Cl)cc1 | – | inactive | 4.49 µM (active) | – | – | 19 µM (active) | – | – | inactive | inactive | inactive | inactive | – | inactive | – | – | –
COC(=O)c1ccccc1S(=O)(=O)NC(=O)N(C)c1nc(C)nc(OC)n1 | – | inactive | 64.7 µM (active) | – | inactive | – | – | – | inactive | inactive | inactive | inactive | – | inactive | – | – | –
CCOc1nc(NC)nc(NC(=O)NS(=O)(=O)c2ccccc2C(=O)OC)n1 | – | inactive | – | inactive | inactive | – | inactive | – | inactive | inactive | inactive | inactive | – | inactive | – | – | –
CCCN(CCC)c1c([N+](=O)[O-])cc(C(F)(F)F)cc1[N+](=O)[O-] | – | inactive | 6.82 µM (active) | – | inactive | – | inactive | – | inactive | inactive | inactive | inactive | – | inactive | – | – | –
CC[C@H](C)[C@H]1O[C@]2(C=C[C@@H]1C)C[C@@H]1C[C@@H](C/C=C(\C)[C@@H](O[C@H]3C[C@H](OC)[C@@H](O[C@H]4C[C@H](OC)[C@@H](O)[C@H](C)O4)[C@H](C)O3)[C@@H](C)/C=C/C=C3\CO[C@@H]4[C@H](O)C(C)=C[C@@H](C(=O)O1)[C@]34O)O2 (tested in a mixture with another compound) | – | inactive | 1.75 µM (active) | – | – | – | – | – | inactive | inactive | inactive | inactive | – | inactive | – | – | –
CCC(C)(C)C(=O)OC1=C(c2ccc(Cl)cc2Cl)C(=O)OC12CCCCC2 | – | inactive | – | inactive | inactive | – | inactive | – | inactive | inactive | inactive | inactive | – | inactive | – | – | –
COC(=O)c1ccccc1S(=O)(=O)NC(=O)Nc1nc(C)nc(OC)n1 | – | inactive | – | inactive | – | – | – | – | inactive | inactive | inactive | inactive | – | inactive | – | – | –
CCOCN(C(=O)CCl)c1c(C)cccc1CC | – | inactive | 0.468 µM (active) | – | – | – | inactive | – | inactive | inactive | inactive | inactive | – | inactive | – | – | –
CC(C)N(C(=O)COc1nnc(C(F)(F)F)s1)c1ccc(F)cc1 | – | inactive | 7.54 µM (active) | – | inactive | – | inactive | – | inactive | inactive | inactive | inactive | – | inactive | – | – | –
O=S(=O)(O)C(F)(F)C(F)(F)C(F)(F)C(F)(F)C(F)(F)C(F)(F)C(F)(F)C(F)(F)F | – | inactive | – | – | – | 133 µM (active) | inactive | 52.8 µM (active) | inactive | inactive | inactive | inactive | 55.9 µM (active) | inactive | 26.5 µM (active) and 53.3 µM (active) | – | 68.7 µM (active)
CNC(=O)/C=C(\C)OP(=O)(OC)OC | – | inactive | – | inactive | inactive | – | – | – | inactive | inactive | inactive | inactive | – | inactive | – | – | –
O=C(NC(=O)c1c(F)cccc1F)Nc1ccc(OC(F)(F)C(F)OC(F)(F)F)c(Cl)c1 (configuration not stated) | – | inactive | – | inactive | – | – | inactive | – | inactive | inactive | inactive | inactive | – | inactive | – | 20.9 µM (active) | –
ClC1C(Cl)C(Cl)C(Cl)C(Cl)C1Cl (configuration not stated) | – | inactive | 2.93 µM (active) [middle of 4 runs] | – | inactive | – | – | – | inactive | inactive | inactive | inactive | – | inactive | 100 µM (active) and 70.3 µM (active) | – | 67.6 µM (active)
N#CN | – | inactive | – | inactive | inactive | – | inactive | – | inactive | inactive | inactive | inactive | – | inactive | – | – | –
C#CCN1C(=O)COc2cc(F)c(N3C(=O)C4=C(CCCC4)C3=O)cc21 | – | inactive | 23.8 µM (active) | – | – | – | – | – | inactive | inactive | inactive | inactive | – | inactive | – | 12.5 µM (active) | –
CC(C)(C)C(O)C(Oc1ccc(Cl)cc1)n1cncn1 (configuration not stated) | – | inactive | 1.27 µM (active) [middle of 6 runs] | – | – | – | inactive | – | inactive | inactive | inactive | inactive | – | inactive | – | – | 48.7 µM (active) and 23.2 µM (active) and 24 µM (active)
O=[N+]([O-])c1c(Cl)c(Cl)c(Cl)c(Cl)c1Cl | 50 µM (active) | – | – | inactive | – | 10.7 µM (active) | – | – | inactive | inactive | inactive | inactive | – | inactive | – | 2.32 µM (active) | –
CN1CSC(=S)N(C)C1 | – | inactive | – | inactive | – | – | inactive | – | inactive | – | inactive | inactive | – | inactive | 50 µM (active) | 10.3 µM (active) | –
O=S1OCC2C(CO1)C1(Cl)C(Cl)=C(Cl)C2(Cl)C1(Cl)Cl (configuration not stated) | – | inactive | 1.47 µM (active) | – | – | – | inactive | – | inactive | inactive | inactive | inactive | – | inactive | – | – | –
[2H]C1([2H])[n+]2ccccc2-c2cccc[n+]2C1([2H])[2H] | – | inactive | 18.6 µM (active) | – | inactive | – | inactive | – | inactive | inactive | – | inactive | – | inactive | – | – | 13.3 µM (active)
